Values without a mark were called inactive. The source made the active and inactive calls. The call rests on the fitted dose curve; in most records, active means well fitted curve in the direction sought with a large enough effect in the repeat runs; inconclusive means weak or mixed curves; inactive means flat fitted curve, though single readings scatter.
test: qHTS assay to test for compound auto fluorescence at 535 nm (green) in HepG2 cell free culture (AID 720686); conditions: Cell-free medium, green autofluorescence 485/535 nm; series mostly up to 91.3 µM
On the % scale 0 is the no-effect control and ±100 the full control effect.

| Compound | outcome | fluorescence, % of fluorescein control |
| --- | --- | --- |
| CC1CCc2c(N3CCC(O)CC3)c(F)cc3c(=O)c(C(=O)O)cn1c23 (stereo not drawn) | inactive |  |
| Cc1ccc(C(C)NC(=O)[C@@H](NC(=O)OC(C)C)C(C)C)cc1 (stereo partly drawn) | inactive |  |
| CN(C)CC/C=C1/c2ccccc2COc2ccc(CC(=O)O)cc21 | inactive |  |
| Cc1cc(C)c(C(=O)O)c(C)c1 | inactive |  |
| CC1(C)[C@H]2CC[C@](C)(C2)[C@H]1O | inactive |  |
| COS(=O)(=O)O | inactive |  |
| CC1c2ccccc2CN1NC(=O)c1ccc(Cl)c(S(N)(=O)=O)c1 (stereo not drawn) | inactive |  |
| C=C(C)c1cccc(C(C)(C)N=C=O)c1 | inactive |  |
| C=CCCCCCCCC | inactive |  |
| O=S(=O)(O)c1ccc2c(N=Nc3ccc(S(=O)(=O)O)c4ccccc34)c(O)c(S(=O)(=O)O)cc2c1 | inactive |  |
| CC(C)=CCC[C@@](C)(O)[C@H]1CC=C(C)CC1 | inactive |  |
| CN(C)CCCCl | inactive |  |
| CCC(=O)c1c(O)cc(O)cc1O | inactive |  |
| Nc1nc(-c2ccccc2)c(Br)c(=O)[nH]1 | inactive |  |
| CSc1cnccn1 | inactive |  |
| O=C1c2ccccc2C(=O)c2cc(Cl)ccc21 |  | -0.0292% [at 3.72 µM] |
| CC(C)Nc1ccccc1 | inactive |  |

| Compound | outcome | fluorescence, % of fluorescein control |
| --- | --- | --- |
| C[C@@H](O)C(=O)O | inactive |  |
| OC[C@@H](O)C(O)[C@@H](O)CO (stereo partly drawn) | inactive |  |
| O=C1CCCCO1 | inactive |  |
| CCCCOC(=O)[C@H](C)O | inactive |  |
| Cn1c(=O)c2[nH]c(Br)nc2n(C)c1=O | inactive |  |
| Cc1ccnc(N)c1 | inactive |  |
| Cc1cccc(Cl)c1 | inactive |  |
| [O]=[Mo](=[O])=[O] |  | -0.0406% [at 18.6 µM] |
| CC1=NN(c2ccc(S(=O)(=O)O)cc2)C(=O)C1 | inactive |  |
| CC(C)OC(=O)OCOP(=O)(CO[C@H](C)Cn1cnc2c(N)ncnc21)OCOC(=O)OC(C)C | inactive |  |
| C/C(CC(C)C)=N\O | inactive |  |
| C=CCCCC | inactive |  |
| C=C(C)[C@@H]1CC=C(C)CC1 | inactive |  |
| CC(CO)(CO)CO | inactive |  |
| O=C1OCCO1 | inactive |  |
| CC(=O)CC(=O)OC(C)(C)C | inactive |  |
| CC1OCCC1=O (stereo not drawn) | inactive |  |

test: qHTS assay to test for compound auto fluorescence at 460 nm (blue) in HepG2 cells (AID 720687); conditions: autofluorescence 405/460 nm, 1 h; series mostly up to 91.3 µM
In short: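 Cells (2,000/well in MEM with 10% FBS) attached overnight at 37 C, then were exposed to compound or DMSO for 1 hr at 37 C, 5% CO2. Fluorescence read at Ex/Em 405/460 nm, expressed as triamterene-equivalent signal.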

| Compound | outcome | fluorescence, % of fluorescent control |
| --- | --- | --- |
| CC1CCc2c(N3CCC(O)CC3)c(F)cc3c(=O)c(C(=O)O)cn1c23 (stereo not drawn) | inactive |  |
| Cc1ccc(C(C)NC(=O)[C@@H](NC(=O)OC(C)C)C(C)C)cc1 (stereo partly drawn) | inactive |  |
| CN(C)CC/C=C1/c2ccccc2COc2ccc(CC(=O)O)cc21 | inactive |  |
| Cc1cc(C)c(C(=O)O)c(C)c1 | inactive |  |
| CC1(C)[C@H]2CC[C@](C)(C2)[C@H]1O | inactive |  |
| COS(=O)(=O)O | inactive |  |
| CC1c2ccccc2CN1NC(=O)c1ccc(Cl)c(S(N)(=O)=O)c1 (stereo not drawn) | inactive |  |
| C=C(C)c1cccc(C(C)(C)N=C=O)c1 | inactive |  |
| C=CCCCCCCCC | inactive |  |
| O=S(=O)(O)c1ccc2c(N=Nc3ccc(S(=O)(=O)O)c4ccccc34)c(O)c(S(=O)(=O)O)cc2c1 | inactive |  |
| CC(C)=CCC[C@@](C)(O)[C@H]1CC=C(C)CC1 | inactive |  |
| CN(C)CCCCl | inactive |  |
| CCC(=O)c1c(O)cc(O)cc1O | inactive |  |
| Nc1nc(-c2ccccc2)c(Br)c(=O)[nH]1 | inactive |  |
| CSc1cnccn1 | inactive |  |
| O=C1c2ccccc2C(=O)c2cc(Cl)ccc21 |  | -0.0186% [at 3.72 µM] |
| CC(C)Nc1ccccc1 | inactive |  |

| Compound | outcome | fluorescence, % of fluorescent control |
| --- | --- | --- |
| C[C@@H](O)C(=O)O | inactive |  |
| OC[C@@H](O)C(O)[C@@H](O)CO (stereo partly drawn) | inactive |  |
| O=C1CCCCO1 | inactive |  |
| CCCCOC(=O)[C@H](C)O | inactive |  |
| Cn1c(=O)c2[nH]c(Br)nc2n(C)c1=O | inactive |  |
| Cc1ccnc(N)c1 | inactive |  |
| Cc1cccc(Cl)c1 | inactive |  |
| [O]=[Mo](=[O])=[O] |  | 0.0613% [at 18.6 µM] |
| CC1=NN(c2ccc(S(=O)(=O)O)cc2)C(=O)C1 | inactive |  |
| CC(C)OC(=O)OCOP(=O)(CO[C@H](C)Cn1cnc2c(N)ncnc21)OCOC(=O)OC(C)C | inactive |  |
| C/C(CC(C)C)=N\O | inactive |  |
| C=CCCCC | inactive |  |
| C=C(C)[C@@H]1CC=C(C)CC1 | inactive |  |
| CC(CO)(CO)CO | inactive |  |
| O=C1OCCO1 | inactive |  |
| CC(=O)CC(=O)OC(C)(C)C | inactive |  |
| CC1OCCC1=O (stereo not drawn) | inactive |  |
